Assay results from the supplement of paper PMC9694430.

How the values were obtained:
Assay in all cases: thermal shift delta Tm vs DMSO control; higher = stronger stabilization (binding)
Settings in all cases: 12.5 µM; protein concentration 2 µM
LOC_OS02G45750-cb003 = system: LOC_OS02G45750-cb003
Method in brief: (§1)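 Rice kinase domain constructs, made in E. coli and purified, were placed in 96-well plates at 2 μM in 19.5 μl of 100 mM potassium phosphate pH 7.5, 150 mM NaCl, 10% glycerol and 5 × SYPRO Orange, with compound in DMSO. A temperature ramp from 25°C to 95°C at 0.05°C/s was used for differential scanning fluorimetry. The melting temperature shift is a triplicate mean compared with DMSO-only protein, derived from Boltzmann fits.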

LOC_OS02G54510-cb004 = system: LOC_OS02G54510-cb004
Method in brief: as §1

LOC_OS03G04050-cb001 = system: LOC_OS03G04050-cb001
Method in brief: as §1

LOC_OS03G12390-cb001 = system: LOC_OS03G12390-cb001
Method in brief: as §1

LOC_OS03G27990-cb004 = system: LOC_OS03G27990-cb004
Method in brief: as §1

LOC_OS03G50450-cb001 = system: LOC_OS03G50450-cb001
Method in brief: as §1

LOC_OS03G50810-cb003 = system: LOC_OS03G50810-cb003
Method in brief: as §1

LOC_OS04G35114-cb001 = system: LOC_OS04G35114-cb001
Method in brief: as §1

LOC_OS04G38480-cb003 = system: T1, LOC_OS04G38480-cb003
T1 sequence (whole entry): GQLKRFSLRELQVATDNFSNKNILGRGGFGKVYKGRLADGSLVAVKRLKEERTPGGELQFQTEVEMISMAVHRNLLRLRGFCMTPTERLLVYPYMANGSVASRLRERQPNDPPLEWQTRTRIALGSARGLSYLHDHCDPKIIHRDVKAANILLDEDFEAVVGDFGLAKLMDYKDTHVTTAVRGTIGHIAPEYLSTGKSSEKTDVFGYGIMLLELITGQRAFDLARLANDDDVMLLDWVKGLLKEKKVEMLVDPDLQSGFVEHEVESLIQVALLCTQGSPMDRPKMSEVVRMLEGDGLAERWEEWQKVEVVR
Method in brief: as §1

LOC_OS04G41100-cb001 = system: T2, LOC_OS04G41100-cb001
T2 sequence (whole entry): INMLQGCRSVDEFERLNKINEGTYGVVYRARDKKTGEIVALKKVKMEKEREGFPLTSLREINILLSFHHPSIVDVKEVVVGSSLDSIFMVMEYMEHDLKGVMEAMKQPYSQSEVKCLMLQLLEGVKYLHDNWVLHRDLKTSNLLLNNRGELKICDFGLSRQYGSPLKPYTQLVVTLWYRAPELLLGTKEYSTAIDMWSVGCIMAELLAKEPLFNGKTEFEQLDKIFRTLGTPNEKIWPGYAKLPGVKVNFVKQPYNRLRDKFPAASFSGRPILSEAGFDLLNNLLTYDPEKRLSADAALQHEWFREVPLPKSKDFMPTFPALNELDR
Method in brief: as §1

LOC_OS04G57630-cb004 = system: LOC_OS04G57630-cb004
Method in brief: as §1

LOC_OS05G07850-cb002 = system: LOC_OS05G07850-cb002
Method in brief: as §1

LOC_OS05G16824-cb004 = system: LOC_OS05G16824-cb004
Method in brief: as §1

LOC_OS05G28520-cb001 = system: LOC_OS05G28520-cb001
Method in brief: as §1

LOC_OS05G30820-cb001 = system: LOC_OS05G30820-cb001
Method in brief: as §1

LOC_OS05G43570-cb004 = system: LOC_OS05G43570-cb004
Method in brief: as §1

LOC_OS06G16330-cb003 = system: LOC_OS06G16330-cb003
Method in brief: as §1

LOC_OS06G22820-cb001 = system: T3, LOC_OS06G22820-cb001
T3 sequence (whole entry): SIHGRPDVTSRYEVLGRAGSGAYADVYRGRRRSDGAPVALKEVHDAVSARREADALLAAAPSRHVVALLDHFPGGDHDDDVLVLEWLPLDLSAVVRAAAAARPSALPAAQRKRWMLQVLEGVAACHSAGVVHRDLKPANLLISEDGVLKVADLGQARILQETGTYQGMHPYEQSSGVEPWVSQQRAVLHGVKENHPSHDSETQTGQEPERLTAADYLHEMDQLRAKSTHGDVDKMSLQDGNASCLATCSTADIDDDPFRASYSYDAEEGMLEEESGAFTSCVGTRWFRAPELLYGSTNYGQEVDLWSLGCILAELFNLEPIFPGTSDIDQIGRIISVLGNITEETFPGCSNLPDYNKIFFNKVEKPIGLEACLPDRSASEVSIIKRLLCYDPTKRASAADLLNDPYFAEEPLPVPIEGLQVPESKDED
Method in brief: as §1

LOC_OS07G06570-cb004 = system: LOC_OS07G06570-cb004
Method in brief: as §1

LOC_OS07G07230-cb001 = system: LOC_OS07G07230-cb001
Method in brief: as §1
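Also: purified Escherichia coli-expressed rice kinase domain construct.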

Sequence of LOC_OS06G16330-cb003 (as listed by the source): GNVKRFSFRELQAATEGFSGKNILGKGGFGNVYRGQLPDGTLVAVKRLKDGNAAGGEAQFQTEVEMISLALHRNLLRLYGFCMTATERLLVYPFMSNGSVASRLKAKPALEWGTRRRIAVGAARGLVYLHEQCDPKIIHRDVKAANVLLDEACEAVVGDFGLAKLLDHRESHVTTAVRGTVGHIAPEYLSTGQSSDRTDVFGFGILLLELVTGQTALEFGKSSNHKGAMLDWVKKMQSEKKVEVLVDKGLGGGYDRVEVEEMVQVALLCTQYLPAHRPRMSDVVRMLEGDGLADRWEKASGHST

Row | SMILES | thermal shift delta Tm (LOC_OS02G45750-cb003) [°C] | thermal shift delta Tm (LOC_OS02G54510-cb004) [°C] | thermal shift delta Tm (LOC_OS03G04050-cb001) [°C] | thermal shift delta Tm (LOC_OS03G12390-cb001) [°C] | thermal shift delta Tm (LOC_OS03G27990-cb004) [°C] | thermal shift delta Tm (LOC_OS03G50450-cb001) [°C] | thermal shift delta Tm (LOC_OS03G50810-cb003) [°C] | thermal shift delta Tm (LOC_OS04G35114-cb001) [°C] | thermal shift delta Tm (LOC_OS04G38480-cb003) [°C] | thermal shift delta Tm (LOC_OS04G41100-cb001) [°C] | thermal shift delta Tm (LOC_OS04G57630-cb004) [°C] | thermal shift delta Tm (LOC_OS05G07850-cb002) [°C] | thermal shift delta Tm (LOC_OS05G16824-cb004) [°C] | thermal shift delta Tm (LOC_OS05G28520-cb001) [°C] | thermal shift delta Tm (LOC_OS05G30820-cb001) [°C] | thermal shift delta Tm (LOC_OS05G43570-cb004) [°C] | thermal shift delta Tm (LOC_OS06G16330-cb003) [°C] | thermal shift delta Tm (LOC_OS06G22820-cb001) [°C] | thermal shift delta Tm (LOC_OS07G06570-cb004) [°C] | thermal shift delta Tm (LOC_OS07G07230-cb001) [°C]
1 | C[C@@H](N)c1ccc(C(=O)Nc2ccnc3[nH]ccc23)cc1 | 1.52 | 0.39 | 0.7 | 0.27 | 0.76 | 0.85 | 0.77 | 1.23 | 2.01 | 0.85 | 0.16 | 3.37 | -0.56 | 0.67 | 0.3 | 0.84 | 2.93 | 0.59 | 0.72 | -0.1
2 | O=C(O)c1ccc2c(c1)nc(Nc1cccc(Cl)c1)c1ccncc12 [Silmitasertib (CX-4945)] | 1.82 | 1.5 | 0.25 | 4.4 | 4.14 | 0.83 | 1.55 | 6.87 | 1.13 | 0.77 | 0.56 | 8.41 | 3.01 | 0.57 | 0.68 | 0.46 | 3.05 | 0.65 | 1.59 | 0.82
3 | O=C(c1ccc(F)c(F)c1Nc1ccc(I)cc1F)N1CC(O)([C@@H]2CCCCN2)C1 [Cobimetinib (GDC-0973, RG7420)] | 1.13 | 0.05 | 0.77 | -0.17 | 0.68 | 0.95 | 0.43 | 0.76 | 0.54 | 0.19 | 0.22 | 0.2 | -1.19 | 0.07 | 0.47 | 0.39 | -0.17 | 0.43 | 1.59 | 0.43
4 | CCS(=O)(=O)N1CCN(c2ccc(Nc3ncc(C(N)=O)c(NC4CC4)n3)cc2)CC1 | 8.46 | 4.48 | 0.19 | 6.9 | 5.89 | 5.37 | 4.92 | 6.29 | 2.13 | 2.54 | 1.82 | 9.2 | 11.7 | 0.7 | 3.56 | 2.04 | 5.15 | 0.57 | 1.36 | 1.17
5 | C#Cc1cccc(Nc2ncnc3cc(OCCOC)c(OCCO)cc23)c1 | 3.92 | 0.67 | 0.26 | 2.39 | 0.08 | 0.13 | 0.83 | 6.33 | 1.21 | 0.13 | 0.14 | 8.23 | 0.76 | -0.52 | 0.4 | 0.13 | 3.5 | 0.25 | 0.7 | -0.14
6 | Cc1csc(-c2nnc(Nc3ccc(Oc4ncccc4-c4ccnc(N)n4)cc3)c3ccccc23)c1 | 1.33 | 0.9 | 0.3 | 0.26 | 0.96 | 0.26 | 0.96 | 1.18 | 2.54 | 1.68 | 0.49 | 6.74 | 1.04 | 0.38 | 0.85 | 0.03 | 3.12 | 0.66 | 0.09 | 0.17
